From PubChem BioAssay (Tox21)
Values joined by “and” are separate entries in the source; they are usually repeats but may differ in a detail not shown here. Equal entries are not always repeated. Records with an inconclusive call do not appear. Active and inactive are the calls of the source. Unless noted, calls come from the whole dose curve; as a rule, active = well fitted curve in the direction sought with a large enough effect in the repeat runs; inconclusive = weak or mixed curves; inactive = no such curve, though single readings can be large; an effect the other way counts as inactive or inconclusive.

What was measured:
[1] = A CellTox Green Cytotoxicity Assay to monitor cytotoxicity in HepG2 cells - 0 hour (AID 1224882); note: nearly all actives have a fitted effect of over 35% in size
Method in brief: (§1)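 First, HepG2 cells (600/well) mixed with reagent were plated; second, after 5 h at 37 C they received compounds via pintool; third, fluorescence was measured at 0 h through 40 h at 8 h intervals.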

[2] = A CellTox Green Cytotoxicity Assay to monitor cytotoxicity in HepG2 cells - 32 hour (AID 1224883); note: nearly all actives have a fitted effect of over 50% in size; note: potency is the fitted concentration of half-maximal effect
Method in brief: as §1

[3] = A CellTox Green Cytotoxicity Assay to monitor cytotoxicity in HEK293 cells - 8 hour (AID 1224884); note: nearly all actives have a fitted effect of over 35% in size; note: potency is the fitted concentration of half-maximal effect
Method in brief: (§2)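 Dead-cell fluorescence measured kinetically: asymmetric cyanine dye, HEK293, 600 cells/well, 5 h settle, 23 nL cpd/DMSO, 37 C, reads 0–40 h every 8 h.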

[4] = qHTS RealTime-Glo MT Cell Viability Assay in HepG2 cells - 16 hour (AID 1224885); note: nearly all actives have a fitted effect of over 50% in size; note: potency is the fitted concentration of half-maximal effect
Method in brief: (§3)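 Real-time, nonlytic viability: 600 HepG2 cells/well mixed with NanoLuc enzyme plus prosubstrate; 5 h settle, compound (DMSO) added by pintool; luminescence monitored over 40 h at 37 C.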

[5] = qHTS RealTime-Glo MT Cell Viability Assay in HEK293 cells - 24 hour (AID 1224886); note: nearly all actives have a fitted effect of over 50% in size; note: potency is the fitted concentration of half-maximal effect; for activity change, negative = cytotoxicity: top concentration of the series differs between compounds
Method in brief: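 Cells + reagent dispensed (600 cells/well, HEK293) → 5 h at 37 C/5% CO2 → 23 nL compound in DMSO pinned → 40 h at 37 C → luminescence read at 0, 8, 16, 24, 32, 40 h.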

[6] = qHTS RealTime-Glo MT Cell Viability Assay in HEK293 cells - 8 hour (AID 1224887); note: top concentration of the series differs between compounds; nearly all actives have a fitted effect of over 50% in size
Method in brief: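 600 HEK293 cells per well, dispensed already mixed with RealTime-Glo MT reagents. Compound dosing came 5 h later. The same wells were read for luminescence at 0, 8, 16, 24, 32 and 40 h of exposure at 37 C.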

[7] = A CellTox Green Cytotoxicity Assay to monitor cytotoxicity in HEK293 cells - 16 hour (AID 1224888); note: nearly all actives have a fitted effect of over 35% in size; note: potency is the fitted concentration of half-maximal effect
Method in brief: as §2

[8] = qHTS RealTime-Glo MT Cell Viability Assay in HepG2 cells - 0 hour (AID 1224889); note: nearly all actives have a fitted effect of over 50% in size; note: potency is the fitted concentration of half-maximal effect
Method in brief: as §3

[9] = target: Androgen receptor (Homo sapiens) (UniProt P10275); experiment: qHTS assay to identify small molecule antagonists of the androgen receptor (AR) signaling pathway using the MDA cell line in the presence of 0.5 nM R1881 (AID 1259243); note: nearly all actives have a fitted effect of over 50% in size; note: potency is the fitted concentration of half-maximal effect
Androgen receptor (Homo sapiens), sequence (P10275 whole entry, looked up): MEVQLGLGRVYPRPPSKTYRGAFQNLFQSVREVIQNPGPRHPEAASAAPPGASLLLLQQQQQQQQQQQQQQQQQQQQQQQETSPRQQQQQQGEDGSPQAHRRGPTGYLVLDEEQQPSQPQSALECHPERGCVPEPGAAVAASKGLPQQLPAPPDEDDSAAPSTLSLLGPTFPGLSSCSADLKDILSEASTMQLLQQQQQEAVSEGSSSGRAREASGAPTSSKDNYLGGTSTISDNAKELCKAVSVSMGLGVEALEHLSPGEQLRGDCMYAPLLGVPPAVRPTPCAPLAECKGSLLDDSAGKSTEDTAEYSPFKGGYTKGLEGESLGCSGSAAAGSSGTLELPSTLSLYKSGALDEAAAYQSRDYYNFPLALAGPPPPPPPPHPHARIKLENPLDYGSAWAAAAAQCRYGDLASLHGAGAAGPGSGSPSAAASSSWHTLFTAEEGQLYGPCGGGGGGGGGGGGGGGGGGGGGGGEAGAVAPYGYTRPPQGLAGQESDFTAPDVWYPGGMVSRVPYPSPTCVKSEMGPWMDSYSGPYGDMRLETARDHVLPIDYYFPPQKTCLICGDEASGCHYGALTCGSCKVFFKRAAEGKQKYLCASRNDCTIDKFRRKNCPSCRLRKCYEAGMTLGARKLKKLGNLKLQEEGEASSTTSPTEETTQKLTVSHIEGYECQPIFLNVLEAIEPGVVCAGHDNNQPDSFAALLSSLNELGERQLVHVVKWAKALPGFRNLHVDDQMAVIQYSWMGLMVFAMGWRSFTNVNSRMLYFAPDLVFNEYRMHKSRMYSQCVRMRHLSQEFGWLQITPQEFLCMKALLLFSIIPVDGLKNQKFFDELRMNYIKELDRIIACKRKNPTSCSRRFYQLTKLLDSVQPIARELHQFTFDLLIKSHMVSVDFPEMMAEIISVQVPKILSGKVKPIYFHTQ
Method in brief: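 Antagonist mode quantitative HTS in MDA-kb2 MMTV-luciferase cells, agonist R1881 at 0.5 nM final, 16 hr exposure at 37C and 0% CO2, luminescent detection.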

[10] = target: Estrogen receptor (Homo sapiens) (UniProt P03372); experiment: qHTS assay to identify small molecule antagonists of the estrogen receptor alpha (ER-alpha) signaling pathway using the BG1 cell line in the presence of 0.1 nM 17-beta-estradiol (AID 1259244); note: nearly all actives have a fitted effect of over 50% in size; note: potency is the fitted concentration of half-maximal effect
Estrogen receptor (Homo sapiens), sequence (P03372 whole entry, looked up): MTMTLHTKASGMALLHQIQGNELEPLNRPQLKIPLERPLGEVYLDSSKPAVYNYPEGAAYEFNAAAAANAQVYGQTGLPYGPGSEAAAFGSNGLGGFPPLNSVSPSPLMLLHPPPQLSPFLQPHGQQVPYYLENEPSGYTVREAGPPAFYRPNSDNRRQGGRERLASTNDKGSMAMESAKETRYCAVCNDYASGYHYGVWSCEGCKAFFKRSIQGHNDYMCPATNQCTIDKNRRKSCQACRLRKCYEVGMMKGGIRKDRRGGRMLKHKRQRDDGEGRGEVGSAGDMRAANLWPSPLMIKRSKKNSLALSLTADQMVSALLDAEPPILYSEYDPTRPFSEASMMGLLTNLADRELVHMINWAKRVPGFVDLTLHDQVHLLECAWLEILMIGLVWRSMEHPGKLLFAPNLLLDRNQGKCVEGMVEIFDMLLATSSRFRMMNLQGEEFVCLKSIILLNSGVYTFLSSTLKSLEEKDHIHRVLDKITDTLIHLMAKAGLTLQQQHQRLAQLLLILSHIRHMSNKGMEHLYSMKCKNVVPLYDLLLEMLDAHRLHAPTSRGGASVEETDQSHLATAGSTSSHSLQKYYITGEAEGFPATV
Method in brief: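 Reporter is a stably transfected luciferase under four estrogen responsive elements in VM7Luc4E2 cells expressing native full-length ER-alpha; inhibition of 0.1 nM (final) 17beta-estradiol-driven signal over 22 h is read by luminescence.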

[11] = qHTS assay to identify small molecule HDAC inhibitors (AID 1259364);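 note: wild-type HCT-116 cells with endogenous class I/II HDAC activity; top concentration of the series differs between compounds; nearly all actives have a fitted effect of over 45% in size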
Method in brief: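 Quantitative high-throughput format: overnight-seeded HCT-116 cells got compounds for 2 hr at 37C; HDAC-Glo I/II reagent added, 30 min RT, luminescence measured.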

[12] = qHTS assay to identify small molecule HDAC inhibitors - cell viability counter screen (AID 1259365); note: nearly all actives have a fitted effect of over 50% in size; note: potency is the fitted concentration of half-maximal effect; for activity change, negative = cytotoxicity: series mostly up to about 92 µM
Method in brief: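 HCT-116 wild-type, overnight attachment; 2hr drug exposure, 37C; CellTiter-Glo luminescent ATP readout after 30min RT.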

[13] = qHTS assay to identify small molecule agonists of the sonic hedgehog signaling (Shh) pathway - cell viability counter screen (AID 1259366); note: nearly all actives have a fitted effect of over 50% in size; note: potency is the fitted concentration of half-maximal effect
Method in brief: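 Compounds in DMSO were pin-transferred onto 3T3 Gli1-Luc cells that had settled 4hr; plates then stood 24hr at 37C and 5% CO2. One hour before the end, CellTiter-Fluor was added and fluorescence recorded.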

[14] = qHTS assay to identify small molecule agonists of the sonic hedgehog signaling (Shh) pathway (AID 1259368; calls by dose curve;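 note: NIH/3T3-derived 3T3Gli1-Luc cells carrying a stable Gli1-driven firefly luciferase reporter; series mostly up to about 92 µM; nearly all actives have a fitted effect of over 15% in size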)
Method in brief: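 Quantitative high-throughput format using a Gli1-driven firefly luciferase reporter line derived from NIH/3T3 cells. After a 24 hr compound treatment at 37 C and 5% CO2, luminescence reported Gli1 response element activity.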

[15] = qHTS assay to identify small molecule antagonists of the sonic hedgehog signaling (Shh) pathway (AID 1259369; calls by dose curve; note: nearly all actives have a fitted effect of over 45% in size; note: potency is the fitted concentration of half-maximal effect)
Method in brief: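 Stable Gli1-Luc reporter NIH/3T3 clone; quantitative HTS in stimulated mode with conditioned medium. Luminescence measured after 24hr compound treatment at 37 C.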

[16] = A CellTox Green Cytotoxicity Assay to monitor cytotoxicity in HepG2 cells - 8 hour (AID 1224890); note: nearly all actives have a fitted effect of over 45% in size; note: potency is the fitted concentration of half-maximal effect
Method in brief: as §1

[17] = qHTS assay to identify small molecule antagonists of the estrogen receptor alpha (ER-alpha) signaling pathway using the BG1 cell line in the presence of 0.1 nM 17-beta-estradiol - cell viability counter screen (AID 1259241); note: nearly all actives have a fitted effect of over 40% in size; note: potency is the fitted concentration of half-maximal effect
Method in brief: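 Following 5 days in phenol red-free medium with charcoal-stripped serum, VM7Luc4E2 cells received test compounds alongside 0.1 nM 17beta-estradiol (final) at 37C for 22 hr. Live cells were then quantified via protease-substrate fluorescence.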

[18] = qHTS assay to identify small molecule antagonists of the androgen receptor (AR) signaling pathway using the MDA cell line in the presence of 0.5 nM R1881 - cell viability counter screen (AID 1259242); note: nearly all actives have a fitted effect of over 45% in size; note: potency is the fitted concentration of half-maximal effect
Method in brief: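 qHTS format. MDA-kb2 (MMTV-luc, AR/GR responsive) + cpd + 0.5 nM R1881 final, 16 hr 37C/0% CO2 → CellTiter-Fluor 30 min → fluorescence intensity.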

[19] = qHTS assay to identify small molecule antagonists of the sonic hedgehog signaling (Shh) pathway - cell viability counter screen (AID 1259367); note: nearly all actives have a fitted effect of over 55% in size; note: potency is the fitted concentration of half-maximal effect
Method in brief: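 Viability was read by CellTiter-Fluor fluorescence in the same wells, reagent added 23 hr into compound treatment and incubated 1 hr at 37C. The 3T3 Gli1-Luc reporter cells (2,000/well) received conditioned medium after compound and ran 24 hr.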

[20] = qHTS assay to identify small molecule phospholipidosis (PLD) inducers (AID 1259344; active = well fitted curve in the direction sought with a large enough effect; an effect the other way counts as inactive or inconclusive)
Method in brief: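 Phospholipid accumulation was scored by imaging: fixed, Hoechst-counterstained HepG2 cells stained with LipidTOX Red after 24 h compound exposure at 37 C. Read-outs were pit count and pit intensity per well or per cell, with amiodarone and DMSO controls.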
% is set by controls: 0 for no effect and ±100 for the full control effect.

Nc1ccc([N+](=O)[O-])cc1Cl
active: Potency [9] 24.3 µM
inactive: Potency [1] | Potency [2] | Potency [3] | Potency [4] | Potency [5] | Potency [6] | Potency [7] | Potency [8] | Potency [10] | Potency [11] | Potency [12] | Potency [13] | Potency [14] | Potency [15]

CCSC(C)CC1CC(=O)C(/C(CC)=N/OC/C=C/Cl)=C(O)C1 (centres undefined)
inactive: Potency [1] | Potency [2] | Potency [3] | Potency [4] | Potency [5] | Potency [7] | Potency [8] | Potency [16] | Potency [17] | Potency [18] | Potency [9] | Potency [10] | Potency [11] | Potency [12] | Potency [13] | Potency [19] | Potency [14] | Potency [15]

O=C(CCl)C(Cl)Cl
inactive: Potency [1] | Potency [3] | Potency [4] | Potency [7] | Potency [8] | Potency [16] | Potency [17] | Potency [10] | Potency [11] | Potency [12] | Potency [14]
active: Potency [2] 55.5 µM | Potency [5] 17.5 µM | Potency [13] 17.4 µM | Potency [19] 17.4 µM | Potency [15] 2.76 µM

CCc1cc(C)cc(CC)c1-c1c(OC(=O)C(C)(C)C)n2n(c1=O)CCOCC2
inactive: Potency [1] | Potency [2] | Potency [3] | Potency [4] | Potency [5] | Potency [6] | Potency [7] | Potency [8] | Potency [18] | Potency [10] | Potency [11] | Potency [12] | Potency [14]

O=CC(Br)(Br)Br
active: Potency [2] 38.8 µM | Potency [4] 48.8 µM | Potency [5] 2.45 µM | Potency [18] 43.1 µM | Potency [19] 60.9 µM | Potency [15] 24.3 µM
inactive: Potency [1] | Potency [3] | Potency [7] | Potency [8] | Potency [16] | Potency [10] | Potency [11] | Potency [12] | Potency [14]

Nc1ccc(Sc2ccc(N)cc2)cc1
inactive: Potency [1] | Potency [3] | Potency [4] | Potency [5] | Potency [6] | Potency [8] | Potency [17] | Potency [18] | Potency [20] | Potency [11] | Potency [12] | Potency [13] | Potency [19] | Potency [14]
active: Potency [2] 4.36 µM

COc1cc(N)c(Cl)cc1C(=O)NC1CN2CCC1CC2 (centres undefined)
inactive: Potency [1] | Potency [2] | Potency [3] | Potency [4] | Potency [5] | Potency [7] | Potency [8] | Potency [16] | Potency [17] | Potency [18] | Potency [20] | Potency [11] | Potency [12] | Potency [13] | Potency [14] | Potency [15]

C[CH2][Hg][N]1C(=O)C2C(C1=O)C1(Cl)C(Cl)=C(Cl)C2(Cl)C1(Cl)Cl (centres undefined)
inactive: cytotoxicity [1] 1.33% [at 15.8 µM] | activity change, negative = cytotoxicity [8] -6.6% [at 15.8 µM] | activity change, negative = cytotoxicity [12] -3.87% [at 19 µM] | activity change [14] -11.5% [at 18.9 µM, active compounds read high]
active: Potency [2] 8.27 µM | Potency [3] 4.65 µM | Potency [4] 6.57 µM | Potency [5] 2.33 µM | Potency [7] 4.65 µM | Potency [16] 8.27 µM | Potency [17] 13 µM | Potency [18] 13 µM | Potency [9] 7.3 µM | Potency [13] 7.3 µM

C[C@]12CC[C@H]3[C@@H](CCC4=CC(=O)CC[C@@]43C)[C@@H]1CC[C@@H]2O
inactive: Potency [1] | Potency [2] | Potency [3] | Potency [4] | Potency [7] | Potency [16] | Potency [17] | Potency [18] | Potency [10] | Potency [11] | Potency [12] | Potency [13] | Potency [19] | Potency [14]
active: Potency [5] 54.6 µM | Potency [8] 21.7 µM

ClC1=C(Cl)[C@]2(Cl)[C@@H]3[C@@H](Cl)[C@H](Cl)C[C@@H]3[C@@]1(Cl)C2(Cl)Cl
inactive: Potency [1] | Potency [2] | Potency [3] | Potency [4] | Potency [5] | Potency [6] | Potency [8] | Potency [16] | Potency [17] | Potency [18] | Potency [9] | Potency [10] | Potency [11] | Potency [12] | Potency [13] | Potency [19] | Potency [14] | Potency [15]

O=C(O)C1C2CCC(O2)C1C(=O)O (centres undefined)
active: Potency [13] 19.6 µM and 11.2 µM | Potency [19] 31 µM | Potency [15] 15.8 µM
inactive: Potency [1] | Potency [2] | Potency [3] | Potency [4] | Potency [5] | Potency [7] | Potency [8] | Potency [16] | Potency [17] | Potency [18] | Potency [11] | Potency [12] | Potency [14]

C[C@H]1CC[C@@H]2[C@@H](C)[C@H]3[C@H](C[C@H]4[C@@H]5CC=C6CC(O[C@@H]7O[C@H](CO)[C@H](O)[C@H](O[C@@H]8O[C@H](CO)[C@@H](O)[C@H](O)[C@H]8O)[C@H]7O[C@H]7O[C@@H](C)[C@H](O)[C@@H](O)[C@H]7O)CC[C@]6(C)[C@H]5CC[C@]34C)N2C1 (some centres undefined)
inactive: Potency [1] | Potency [8] | Potency [17] | Potency [10] | Potency [20] | Potency [11] | Potency [19] | Potency [14] | Potency [15]
active: Potency [2] 22.6 µM | Potency [3] 12.7 µM | Potency [4] 50.6 µM | Potency [5] 12.7 µM | Potency [7] 7.14 µM | Potency [18] 25.1 µM | Potency [12] 28.2 µM

C=CC(=O)OCC(COC(=O)C=C)(COC(=O)C=C)COC(=O)C=C
active: Potency [2] 38.9 µM | Potency [4] 4.9 µM | Potency [5] 3.89 µM | Potency [17] 19.3 µM | Potency [18] 13.7 µM | Potency [9] 4.33 µM | Potency [10] 15.4 µM | Potency [13] 5.45 µM | Potency [19] 7.7 µM | Potency [15] 6.86 µM
inactive: Potency [1] | Potency [3] | Potency [7] | Potency [8] | Potency [11] | Potency [14]
